Laboratory results reported in PubChem BioAssay (Tox21).
Results filed as inconclusive are left out. A call without a number means that no potency is given here. Unmarked numbers belong to inactive results. Calls of active or inactive are those of the source. Unless noted, calls come from the whole dose curve; as a rule, active = well fitted curve in the direction sought with a large enough effect in the repeat runs; inconclusive = weak or mixed curves; inactive = no such curve, though single readings can be large; an effect the other way counts as inactive or inconclusive.

Assays:
[1] = qHTS assay to identify small molecule antagonists of the thyroid receptor (TR) signaling pathway - cell viability counter screen (AID 743064); note: nearly all actives have a fitted effect of over 50% in size; note: potency is the fitted concentration of half-maximal effect
In short: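 In-well cytotoxicity read by CellTiter-Fluor (30 min, 37 C) following 23.5 h exposure of GH3 cells bearing a TRE-luciferase sensor. Compounds were added alongside 1 nM (final) T3 to drive TR transactivation.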

[2] = qHTS assay to identify small molecule antagonists of the thyroid receptor (TR) signaling pathway (AID 743065); note: series mostly up to about 70 µM; nearly all actives have a fitted effect of over 55% in size
In short: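 Antagonism measured as loss of luciferase signal in GH3 cells stably carrying a TRE-luciferase reporter, co-treated with compound and T3 (1 nM final) for 23.5 h at 37 C. Viability was read in the same well by CellTiter-Fluor.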

[3] = tested on: thyroid hormone receptor (rat, GH3 cells); experiment: qHTS assay to identify small molecule agonists of the thyroid receptor (TR) signaling pathway (AID 743066; calls by dose curve)
[4] = target: Estrogen receptor (Homo sapiens) (UniProt P03372); experiment: qHTS assay to identify small molecule antagonists of the estrogen receptor alpha (ER-alpha) signaling pathway (AID 743069; active = well fitted curve in the direction sought with a large enough effect in the signal ratio in the repeat runs, not every such curve was filed as active; the % refers to the signal ratio)
Chain of Estrogen receptor (Homo sapiens) (P03372 whole entry, looked up): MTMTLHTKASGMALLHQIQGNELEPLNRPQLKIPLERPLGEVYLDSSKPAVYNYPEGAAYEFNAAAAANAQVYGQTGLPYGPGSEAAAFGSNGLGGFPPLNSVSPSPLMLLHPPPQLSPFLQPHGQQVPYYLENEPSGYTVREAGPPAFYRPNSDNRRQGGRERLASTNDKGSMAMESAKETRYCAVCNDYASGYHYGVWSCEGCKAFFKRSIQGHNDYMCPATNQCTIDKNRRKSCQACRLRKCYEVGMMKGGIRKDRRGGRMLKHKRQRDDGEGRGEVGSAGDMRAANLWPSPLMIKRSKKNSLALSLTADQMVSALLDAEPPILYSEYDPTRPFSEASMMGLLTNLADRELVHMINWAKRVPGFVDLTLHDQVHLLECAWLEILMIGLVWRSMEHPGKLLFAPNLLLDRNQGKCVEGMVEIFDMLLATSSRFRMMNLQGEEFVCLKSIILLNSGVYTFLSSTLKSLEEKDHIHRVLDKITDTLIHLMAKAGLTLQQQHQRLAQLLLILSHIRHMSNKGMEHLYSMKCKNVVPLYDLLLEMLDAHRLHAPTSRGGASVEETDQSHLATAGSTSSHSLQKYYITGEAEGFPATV
In short: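 Antagonist mode: compounds in DMSO were co-added with 17beta-estradiol to ER-alpha-bla HEK293 cells (2% charcoal-stripped serum) and left 18 h at 37C. Reporter inhibition was measured as FRET fluorescence after 2 h LiveBLAzer substrate at room temperature.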

[5] = qHTS assay to identify small molecule antagonists of the estrogen receptor alpha (ER-alpha) signaling pathway - cell viability counter screen (AID 743074; calls by dose curve;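 note: HEK293 cells carrying ER-alpha-UAS-bla reporter stimulated with 17beta-estradiol; nearly all actives have a fitted effect of over 45% in size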)
[6] = target: Estrogen receptor (Homo sapiens) (UniProt P03372); experiment: qHTS assay to identify small molecule agonists of the estrogen receptor alpha (ER-alpha) signaling pathway (AID 743075; calls by dose curve;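 note: HEK293 GripTite cells with ER-alpha and UAS-driven beta-lactamase reporter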)
[7] = target: Estrogen receptor (Homo sapiens) (UniProt P03372); experiment: qHTS assay to identify small molecule agonists of the estrogen receptor alpha (ER-alpha) signaling pathway using the BG1 cell line (AID 743079); note: nearly all actives have a fitted effect of over 20% in size
[8] = qHTS assay to identify small molecule antagonists of the estrogen receptor alpha (ER-alpha) signaling pathway using the BG1 cell line (AID 743080; calls by dose curve;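 note: BG1 cells stimulated with 17beta-estradiol alongside compound; series mostly up to about 70 µM; nearly all actives have a fitted effect of over 25% in size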)
In short: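 BG1-Luc-4E2 cells (endogenous full-length ER-alpha, stable 4×ERE-luciferase) were starved 5 days in phenol-red-free medium with 10% charcoal-stripped FBS, plated 24 h, then given compound plus 17beta-estradiol for 21.5 h at 37 C; ONE-Glo luminescence read after 30 min.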

[9] = qHTS assay to identify small molecule antagonists of the estrogen receptor alpha (ER-alpha) signaling pathway using the BG1 cell line - cell viability counter screen (AID 743081);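 note: compound given together with 17beta-estradiol as the ER stimulus; nearly all actives have a fitted effect of over 45% in size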; note: potency is the fitted concentration of half-maximal effect; for activity change, negative = cytotoxicity: series mostly up to about 70 µM
[10] = target: Aromatase (Homo sapiens) (UniProt P11511); experiment: qHTS assay to identify aromatase inhibitors (AID 743083); note: series mostly up to about 70 µM; nearly all actives have a fitted effect of over 55% in size
Chain of Aromatase (Homo sapiens) (P11511 whole entry, looked up): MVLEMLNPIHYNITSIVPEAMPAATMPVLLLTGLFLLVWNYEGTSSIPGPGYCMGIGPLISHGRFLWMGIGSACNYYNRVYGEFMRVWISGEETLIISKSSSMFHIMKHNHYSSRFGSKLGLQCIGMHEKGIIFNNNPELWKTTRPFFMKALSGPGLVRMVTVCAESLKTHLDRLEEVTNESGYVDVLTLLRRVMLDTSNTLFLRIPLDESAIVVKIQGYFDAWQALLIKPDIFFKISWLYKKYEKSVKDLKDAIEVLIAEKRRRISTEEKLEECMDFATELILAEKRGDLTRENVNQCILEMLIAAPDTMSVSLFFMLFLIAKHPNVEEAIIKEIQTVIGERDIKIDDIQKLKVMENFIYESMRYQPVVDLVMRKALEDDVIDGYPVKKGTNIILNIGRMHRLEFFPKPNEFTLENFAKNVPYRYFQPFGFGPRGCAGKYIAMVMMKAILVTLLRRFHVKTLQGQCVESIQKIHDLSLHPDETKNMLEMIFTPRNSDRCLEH

Row | Compound | Potency [1] | Potency [2] | outcome [3] | Potency [4] | outcome [5] | Potency [6] | Potency [7] | Potency [8] | Potency [9] | Potency [10] | activity change, negative = cytotoxic [1] | activity, negative = inhibition [2] | activation [3] | activity, negative = inhibition [4] | activity, negative = cytotoxicity [5] | activation [6] | activation [7] | activity change, negative = inhibition [8] | activity change, negative = cytotoxicity [9] | activity, negative = inhibition [10]
1 | O=C1c2ccccc2C(=O)C1c1ccc2cc(S(=O)(=O)O)cc(S(=O)(=O)O)c2n1 | 33.1 µM (active) | inactive | inactive | inactive | inactive | inactive | inactive | inactive | 52.5 µM (active) | inactive | – | – | – | – | – | – | – | – | – | –
2 | CCCCCC1CCC(=O)O1 (stereo not given) | inactive | inactive | inactive | inactive | inactive | inactive | inactive | inactive | inactive | inactive | – | – | – | – | – | – | – | – | – | –
3 | CCc1cnc(C(=O)O)c(C(=O)O)c1 | inactive | inactive | inactive | inactive | inactive | inactive | inactive | inactive | inactive | inactive | – | – | – | – | – | – | – | – | – | –
4 | CC(C)NC(=O)c1ccccc1N | inactive | inactive | inactive | inactive | inactive | inactive | inactive | inactive | inactive | inactive | – | – | – | – | – | – | – | – | – | –
5 | CCCCOC(=O)CC#N | inactive | inactive | inactive | inactive | inactive | inactive | inactive | inactive | inactive | inactive | – | – | – | – | – | – | – | – | – | –
6 | CCCCCCCCCCCCN1CCOCC1 | inactive | inactive | inactive | inactive | inactive | inactive | inactive | inactive | inactive | inactive | – | – | – | – | – | – | – | – | – | –
7 | C=CCCC | inactive | inactive | inactive | inactive | inactive | inactive | inactive | inactive | inactive | inactive | – | – | – | – | – | – | – | – | – | –
8 | CCCC(=O)OCCC(C)C | inactive | inactive | inactive | inactive | inactive | inactive | inactive | inactive | inactive | inactive | – | – | – | – | – | – | – | – | – | –
9 | CC(COc1ccccc1)NC(C)C(O)c1ccc(O)cc1 (stereo not given) | inactive | inactive | inactive | inactive | inactive | inactive | inactive | inactive | inactive | inactive | – | – | – | – | – | – | – | – | – | –
10 | O=C(O)c1cc(C(=O)O)c(C(=O)O)cc1C(=O)O | inactive | inactive | inactive | inactive | inactive | inactive | inactive | inactive | inactive | inactive | – | – | – | – | – | – | – | – | – | –
11 | CCCC1CCOC(C)S1 (stereo not given) | inactive | inactive | inactive | inactive | inactive | inactive | inactive | inactive | inactive | inactive | – | – | – | – | – | – | – | – | – | –
12 | O=[N+]([O-])c1cccc(I)c1 | inactive | inactive | inactive | inactive | inactive | inactive | inactive | inactive | inactive | inactive | – | – | – | – | – | – | – | – | – | –
13 | COC=O | – | – | – | – | – | – | – | – | – | – | 17.8% [at 8.44 µM] | 9.66% [at 8.44 µM] | 0.249% [at 8.08 µM] | 29% [at 6.71 µM] | 7.46% [at 6.72 µM] | 2.27% [at 6.71 µM] | 11.2% [at 8.47 µM] | 1.93% [at 8.47 µM] | 4.5% [at 8.47 µM] | 2.56% [at 8.47 µM]
14 | O=C(O)CCc1nc2ccccc2[nH]1 | inactive | inactive | inactive | inactive | inactive | inactive | inactive | inactive | inactive | inactive | – | – | – | – | – | – | – | – | – | –
15 | CCC1=C(C)CN(C(=O)NCCc2ccc(S(=O)(=O)NC(=O)NC3CCC(C)CC3)cc2)C1=O (stereo not given) | inactive | inactive | inactive | inactive | inactive | inactive | inactive | inactive | inactive | inactive | – | – | – | – | – | – | – | – | – | –
16 | O=C(Cl)c1cc(Cl)cc(Cl)c1 | inactive | inactive | inactive | inactive | inactive | inactive | inactive | inactive | inactive | inactive | – | – | – | – | – | – | – | – | – | –
17 | CCCC1CCCC(=O)O1 (stereo not given) | inactive | inactive | inactive | inactive | inactive | inactive | inactive | inactive | inactive | inactive | – | – | – | – | – | – | – | – | – | –
18 | O=C1OC(=O)C2CC=CCC12 (stereo not given) | inactive | inactive | inactive | inactive | inactive | inactive | inactive | inactive | inactive | inactive | – | – | – | – | – | – | – | – | – | –
19 | Cc1ccccc1CCO | inactive | inactive | inactive | inactive | inactive | inactive | inactive | inactive | inactive | inactive | – | – | – | – | – | – | – | – | – | –
20 | CC(=O)Nc1cccc(N)c1 | inactive | inactive | inactive | inactive | inactive | inactive | inactive | inactive | inactive | inactive | – | – | – | – | – | – | – | – | – | –
21 | C=CC(=O)NC(C)(C)C | inactive | inactive | inactive | inactive | inactive | inactive | inactive | inactive | inactive | inactive | – | – | – | – | – | – | – | – | – | –
22 | CCCCCCOC(=O)c1ccccc1 | inactive | inactive | inactive | inactive | inactive | inactive | inactive | inactive | inactive | inactive | – | – | – | – | – | – | – | – | – | –
23 | CC(C)=CCC[C@H](C)CCO | inactive | inactive | inactive | inactive | inactive | inactive | inactive | inactive | inactive | inactive | – | – | – | – | – | – | – | – | – | –
